{"source": "PubChem BioAssay (NCI)", "note": "“And” between values parts separate entries of the source, which are not always exact repeats. Identical values can stand only once. This is part of a sample that, as a whole, favours compounds with a hit. Of some 83,000 tested, about 20% had one in any assay.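 The endpoint reported here, percent growth, reads 100 for growth as untreated, 0 for no net growth and -100 for all cells dead.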 The source made the active and inactive calls. The calls were made as follows: active = growth percent below 10; inactive = the rest.", "data": [{"system": "MDA-MB-468 breast", "assay": "NCI-60 one-dose screen, 48 h (100 = growth as untreated, 0 = no growth, -100 = all killed)", "conditions": "10 µM unless noted", "values": [{"smiles": "COc1cc(-c2ccc(NC(=O)NC3CC3)c(OC)c2)ccc1NC(=O)NC1CC1", "growth": "88.8% (inactive)"}, {"smiles": "Oc1[nH]c2ccccc2c1/C=c1/ccc2c(c1)N=C(c1cc(F)cc(F)c1)N=2", "growth": "20.6% (inactive)"}, {"smiles": "COc1cc(OC)c(NC(=O)C(Sc2nc(C)cc(C)c2C#N)c2ccccc2)cc1Cl", "note": "(stereo not given)", "growth": "93.6% (inactive)"}, {"smiles": "CCNc1ncnc2n[nH]nc12", "growth": "97.2% (inactive)"}, {"smiles": "O=C(O)C1CCCN1C(=O)OCc1ccccc1", "note": "(stereo not given)", "growth": "115% (inactive)"}, {"smiles": "CCOC(=O)c1[nH]c(C)c(C(=O)O)c1C", "growth": "108% (inactive)"}, {"smiles": "CC[N+](CC)=c1ccc2nc3c(cc(NCc4ccccc4)c4ccccc43)oc-2c1", "growth": "-88.7% (active)"}, {"smiles": "CC(=O)Nc1cccc(Cl)c1C", "growth": "103% (inactive)"}, {"smiles": "COC(=O)/C=C1/SC(=Nc2ccc(C(F)(F)F)cc2)N(CCc2c[nH]c3ccc(O)cc23)C1=O", "growth": "8.44% (active)"}, {"smiles": "CC(SC(C)C(=O)N/N=C/c1cccc(Cl)c1)C(=O)N/N=C\\c1cccc(Cl)c1", "note": "(stereo not given)", "growth": "97.4% (inactive)"}, {"smiles": "COC(=O)CCC/C=C\\C[C@H]1C=CC(=O)/C1=C/C[C@@H](O)C/C=C\\CC(F)(F)F", "growth": "-6.29% (active)"}, {"smiles": "COc1cccc(-c2nc3sccn3c2-c2ccnc(NCCCNS(=O)(=O)c3c(Cl)cccc3Cl)c2)c1", "growth": "49.3% (inactive)"}, {"smiles": "O=c1oc2c(cnc3ccccc32)cc1-c1cccs1", "growth": "107% (inactive)"}, {"smiles": "OCCOc1c(Cl)cc(Cl)cc1Cl", "growth": "127% (inactive)"}, {"smiles": "CS(=O)c1cccc(-c2ccc3nc(N)n(-c4ccc(C(F)(F)F)cc4)c(=O)c3c2)c1", "note": "(stereo not given)", "growth": "84.4% (inactive)"}, {"smiles": "Cn1c(=O)c2c(nc(NC3=NS(=O)(=O)c4ccccc43)n2Cc2ccccc2)n(C)c1=O", "growth": "103% (inactive)"}, {"smiles": "CC(=O)OCC1CCC(COC(C)=O)CC1", "note": "(stereo not given)", "growth": "110% (inactive)"}, {"smiles": "CCCCOc1ccc(NC(=O)n2nc(N=NN(C)C)c3ccc(Cl)cc32)cc1", "growth": "97.9% (inactive)"}, {"smiles": "CCCCCN(CCCCC)CC(O)c1c(Cl)ccc2ccccc12", "note": "(stereo not given)", "growth": "78.9% (inactive)"}, {"smiles": "N#Cc1c(-c2ccc(C(F)(F)F)cc2)cc(NCC2CCS(=O)(=O)CC2)n2c1nc1ccccc12", "growth": "78.1% (inactive)"}, {"smiles": "O=c1[nH]c(Cl)nc2c1cnn2-c1ccccc1", "growth": "101% (inactive)"}, {"smiles": "Cc1ccc(S(=O)(=O)NCCCNc2cc(-c3cn(C(C)(C)C)nc3-c3cccc(O)c3)ccn2)cc1", "growth": "35.5% (inactive)"}, {"smiles": "O=[N+]([O-])c1ccc(Oc2cc(Cl)c(Cl)cc2Cl)c(C(F)(F)F)c1", "growth": "100% (inactive)"}, {"smiles": "Cc1ccc(-c2nc3ccc(Cl)cn3c2NC2CCCCC2)o1", "growth": "78.2% (inactive)"}, {"smiles": "COC(=O)c1c[n+]([O-])ccc1OC", "growth": "106% (inactive)"}, {"smiles": "CN(C)CCCNC(=O)C(c1ccccc1)c1ccccc1", "growth": "111% (inactive)"}, {"smiles": "O=Nc1ccc(O)cc1", "growth": "78.3% (inactive) and 93.9% (inactive)"}, {"smiles": "Cc1ccc(-c2nc(C(Cl)Cl)nc3cc(-c4ccccc4)nn23)cc1", "growth": "-54.2% (active)"}, {"smiles": "N#C/C(=C/c1ccc(O)c([N+](=O)[O-])c1)c1nc(-c2ccc([N+](=O)[O-])cc2)cs1", "growth": "14.3% (inactive)"}, {"smiles": "COc1ccc(S(=O)(=O)Nc2ccc(OCc3nnc(-c4ccc(Cl)cc4)o3)c(F)c2)cc1", "growth": "15.2% (inactive)"}, {"smiles": "COc1ccc(-c2cn(Cc3ccc4c(Br)cc(Br)c(O)c4n3)nn2)cc1", "growth": "72.2% (inactive)"}, {"smiles": "C[Si](C)(C)Cc1ccccc1", "growth": "104% (inactive)"}, {"smiles": "COCCNC(C)=O", "growth": "96.1% (inactive)"}, {"smiles": "Cc1ccc(NS(=O)(=O)c2ccc3c(c2)C2OCCC2C(c2ccc(C(=O)C(C)C)cc2)N3)cc1C", "note": "(stereo not given)", "growth": "-4.81% (active)"}, {"smiles": "COc1ccc(-c2nnc3n(C)c(=O)c4ccccc4n23)cc1N", "growth": "-6.61% (active)"}, {"smiles": "COc1cc(/C=C(/C)C[N+](=O)[O-])ccc1O", "growth": "57.9% (inactive)"}, {"smiles": "CN1CCC(=C2c3ccccc3C=Cc3ccccc32)CC1", "growth": "36% (inactive)"}, {"smiles": "COc1ccc(Cn2cc3c(c2-c2ccccc2)CC(C)(C)c2cnoc2-3)cc1", "growth": "3.53% (active)"}, {"smiles": "Cn1cc(-c2noc(-c3cn(C)c4ncc(Br)cc34)n2)c2cc(Cl)ccc21", "growth": "82.3% (inactive)"}, {"smiles": "Cc1sc2nc(NCc3ccccc3)[nH]c(=O)c2c1C", "growth": "23.7% (inactive)"}]}]}
